PubChem BioAssay AID540276 (National Center for Advancing Translational Sciences (NCATS), 2011)
The whole screen tested about 300,000 compounds, of which about 5,400 (1.8%) were called active. A call without a number means that no potency is given here. About 28% were inconclusive and are not listed. The call rests on the fitted dose curve; tested in HEK293 cells. The sample as a whole holds a higher share of actives than the screen did.

Assay: qHTS for inhibitors of binding or entry into cells for Marburg Virus
Conditions: Marburg virus pseudotyped entry inhibition, cell reporter; series mostly up to 37.8 µM
Potency means the concentration at half of the fitted maximal effect.

Row | SMILES | Potency
1 | Cc1cc(N2CCN(Cc3ccc4c(c3)OCO4)CC2)n2ncnc2n1 | inactive
2 | O=C(Nc1ccc(S(=O)(=O)Nc2ccccn2)cc1)c1ccccc1 | inactive
3 | Cc1cc(O)c(Sc2ccccc2)c(=O)o1 | inactive
4 | Cc1ccc(NNC(=O)c2cccs2)cc1Cl | 6.31 µM (active)
5 | COc1ccc(-c2ccc(Nc3ccc(S(=O)(=O)N4CCCC4)cc3)nn2)cc1OC | 14.6 µM (active)
6 | Cc1cc(O)ccc1-c1cnc2ccccc2n1 | inactive
7 | Cc1ccc(S(=O)(=O)N(C)C2(C)CCS(=O)(=O)C2)cc1 (configuration not stated) | inactive
8 | O=C(NCC(=O)N1CCN(c2ncc(C(F)(F)F)cc2Cl)CC1)c1ccc(Br)o1 | inactive
9 | Cc1ccc(NC(=S)NCCc2ccc(Cl)cc2)c(C)c1 | inactive
10 | COc1ccc(C(=O)NC2CCCc3c2cnn3-c2cccc(C)c2C)c(OC)n1 (configuration not stated) | 0.708 µM (active)
11 | CCNC(=O)CCc1nc(-c2ccc(C)cc2)no1 | inactive
12 | O=C(Cc1ccc(Br)cc1)N1CCN(c2ccccn2)CC1 | inactive
13 | CCCc1ccc(-c2csc(NC(=O)Cc3cccs3)n2)cc1 | inactive
14 | O=C(C/C(=N\O)c1ccccc1O)C(F)F | inactive
15 | COc1ccc(-n2c(C)nc3c(cnn3-c3ccc(F)cc3)c2=O)cc1 | inactive
16 | Cc1cccc(-c2nnc(SCC(=O)O)n2Cc2ccccc2)c1 | inactive
17 | O=C(Cn1c(-c2ccccn2)nc2ccccc21)NCCN1CCOCC1 | inactive
18 | CCN(CC)S(=O)(=O)c1cc(C(=O)Nc2cc(S(=O)(=O)N3CCOCC3)ccc2N2CCCC2)ccc1F | inactive
19 | CCn1cc(C(=O)O)c(=O)c2c1N=C(C)CC2 | inactive
20 | CC(C)(C)S(=O)(=O)c1ccccc1-c1noc(-c2ccccc2)c1C(N)=O | inactive
21 | O=C(c1cccc(S(=O)(=O)N2CCOCC2)c1)N1CCOCC1 | inactive
22 | Cc1c(NC(=O)Nc2cccc([N+](=O)[O-])c2)c(=O)n(-c2ccccc2)n1C | inactive
23 | CCn1c(C(O)c2cc(OC)ccc2OC)nc2ccccc21 (configuration not stated) | inactive
24 | C=CCNc1ncnc2ccc(Br)cc12 | inactive
25 | O=C(CCl)NNc1nc(-c2ccccc2)c2cc(Cl)ccc2n1 | 6.31 µM (active)
26 | COc1ccc(C(=O)Nc2ccc(S(=O)(=O)NC(C)C)cc2)cc1 | inactive
27 | CCC1CCCCN1C(=S)Nc1ccc(S(=O)(=O)Nc2ncccn2)cc1 (configuration not stated) | inactive
